The structures appear in SMILES notation. Screen size: about 320,000 compounds; about 2,100 (0.66%) were called active. Another 53% or so got no clear call; they are omitted. Calls follow the shape of the dose curve; as a rule, active = well fitted inhibition curve with a large enough effect in the signal ratio, with a control signal flat (not every such curve was filed as active); inconclusive = small, poorly fitted or top-dose-only effect, or effect the other way, or a change in a side signal; inactive = flat fitted curve, though single readings scatter; the % refers to the signal ratio. The sample as a whole holds a higher share of actives than the screen did.
Potency is read from the fitted curve at half-maximal effect.

The experiment is described as follows: qHTS Assay for Lipid Storage Modulators in Drosophila S3 Cells.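 As to cell number change: cells counted by Cell Tracker Red CMTPX staining in the red channel.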 As to lipid storage change, negative = inhibition: % is scaled to controls: 0 for no effect and ±100 for the full control effect. The note with it: BODIPY lipid droplet fluorescence, 18-24 h, cells fed with added oleic acid; cell number change: measured here: cell count max response; series mostly up to 46.1 µM. In outline:
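Laser-scanning cytometry quantifies lipid droplet accumulation (500–530 nm total intensity; droplet/cell object ratio) in oleic acid-fed (400 uM added) Drosophila S3 cells treated with a concentration series. 20 uM Triacsin C defined 100% inhibition.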
For orientation: qHTS replaces the single test concentration by a dilution series.
As to `Cc1ccc(C(=O)Nc2ccc(C(=O)OCc3cc(=O)n4ccsc4n3)cc2)cc1`, the Potency entry was “inactive” and the cell number change was determined as 10.6%.
The like results for `COCCN(CC1CCCN(C2Cc3ccccc3C2)C1)C(=O)CCC(F)(F)F` (stereo unspecified) were, in that order, “inactive” and 20.2%.
`Cc1ccc(S(=O)(=O)NCCC(=O)NCCOc2ccccc2)cc1`: the cell number change was 2.02% and the lipid storage change, negative = inhibition was -20.7% [at 0.0737 µM] (inactive).
Regarding `Oc1[nH]c2ccccc2c1N=Nc1c(F)c(F)c(Cl)c(F)c1F`, the Potency entry is “inactive” and the cell number change is -0.455%.
The like results for `Cc1ccc(NC(=O)CSCC(=O)N2CCN(Cc3ccc4c(c3)OCO4)CC2)cc1` were, in that order, “inactive” and 21.6%.
Taken in the same sequence, the figures for `Cc1ccc(NC(=O)c2cccc(N3C(=O)C4C5CCC(C5)C4C3=O)c2)c(C)c1` (stereo unspecified) were “inactive” and 26.1%.
The like results for `CN(Cc1c(C(=O)N/N=C/c2c(F)cccc2Cl)nnn1-c1nonc1N)c1ccccc1` were, in that order, “inactive” and 8.36%.
With `Cc1cc(C)c(S(=O)(=O)Nc2nnc(CC(C)C)s2)c(C)c1`, the Potency entry was “inactive” and the cell number change is -5.67%.
`O=C(CSc1ncn[nH]1)Nc1cc(S(=O)(=O)N2CCCC2)ccc1Cl`: the Potency result is “inactive”.
For the compound `CC(C)(CO)NC12CC3CC(CC(C3)C1)C2`, the Potency was 0.058 µM (active) and the cell number change is -20.6%.
Taken in the same sequence, the figures for `COCCn1nnnc1SCC(=O)N1CCCCC1` were “inactive” and 6.22%.
On to `COc1ccccc1-[n+]1c(C)cc(/C=C2\Sc3ccccc3N2C)cc1C`, for which the Potency was 0.082 µM (active) and the cell number change was -16.5%.
Taken in the same sequence, the figures for `CC1(C)Cc2c(sc3ncnc(NN)c23)CO1` were “inactive” and 28.8%.
Taken in the same sequence, the figures for `O=C(CN1CCCCCC1)N1c2ccccc2C=Cc2ccccc21` were 23.1 µM (active) and -1.69%.
For `COc1ccc(N2CCN(Cc3nc(N)nc(Nc4ccccc4OC)n3)CC2)cc1`, the Potency entry was “inactive” and the cell number change is -16.4%.
Taken in the same sequence, the figures for `CCc1ccc(OCC(=O)Nc2ccc3c(c2)COC3=O)cc1` were “inactive” and 8.42%.
With `CCCn1c(=O)c2sccc2n2c(CCCC(=O)NCC3CCCO3)nnc12` (stereo unspecified), the Potency is 20.6 µM (active) and the cell number change is -21.7%.
The like results for `CC(=O)NCCc1ccc(S(=O)(=O)Nc2ccc(C)c(S(=O)(=O)N3CCOCC3)c2)cc1` were, in that order, “inactive” and -24.8%.
On to `O=C(Cc1ccccc1)Nc1nnc(-c2cccc([N+](=O)[O-])c2)s1`, for which the Potency result is “inactive” and the cell number change was -4.06%.
The like results for `COc1ccc(C2CC(c3ccc(Br)cc3)=NN2C(=O)CSC2=NCCS2)cc1` (stereo unspecified) were, in that order, “inactive” and -2.75%.
Taken in the same sequence, the figures for `CCN(C(=O)CN1C(=O)/C(=C/c2ccccc2)SC1=S)C1CCS(=O)(=O)C1` (stereo unspecified) were “inactive” and -6.26%.
Taken in the same sequence, the figures for `CCCCCn1c(=O)[nH]c2cc(C(=O)N3CCN(c4ccccc4F)CC3)ccc2c1=O` were “inactive” and 0.806%.
As for `COc1cc(/C=C2/C(=N)N3N=C(C)SC3=NC2=O)ccc1OS(=O)(=O)c1ccc(C)cc1`, the Potency entry is “inactive” and the cell number change was -5.04%.
Taken in the same sequence, the figures for `Cc1cc(=O)oc2cc(OCc3ccc(C(=O)OCC(=O)N(C)C4CCS(=O)(=O)C4)cc3)ccc12` (stereo unspecified) were “inactive” and -7.42%.
The like results for `Cc1cc(NC(=O)c2cc([N+](=O)[O-])cc([N+](=O)[O-])c2)no1` were, in that order, “inactive” and 2.37%.
Taken in the same sequence, the figures for `COc1cc(NC(=O)c2cccnc2)c(OC)cc1NC(=O)c1ccc(Br)cc1` were “inactive” and 15.3%.
Turning to `COc1ccc(NC(=O)CN2CCC(C(=O)c3ccc(F)cc3)CC2)c(OC)c1`, the Potency result is “inactive” and the cell number change was -0.87%.
The like results for `CC1(C)CC(NC(=O)c2cc(S(=O)(=O)N3CCOCC3)c(Cl)cc2Cl)CC(C)(C)N1` were, in that order, “inactive” and -3.63%.
As to `CC(C)(C)n1nc2c(c1NC(=O)c1ccco1)CS(=O)C2` (stereo unspecified), the Potency was 29.1 µM (active) and the cell number change is -3.33%.
Taken in the same sequence, the figures for `CN(C)S(=O)(=O)c1ccc(C(=O)/C=C/c2cccnc2)cc1` were 0.326 µM (active) and 10.3%.
Turning to `O=C(N/C(=C\c1ccccc1)C(=O)N1CCCCC1)c1ccc(Br)o1`, the cell number change came out at 0.343% and the outcome is “inactive [at 0.369 µM]”.
Turning to `COc1cccc(/C=N/n2nnnc2N)c1O`, the Potency entry was “inactive” and the cell number change came out at 2.87%.
`CCCCn1nnnc1SCC(=O)NNC(=O)c1ccco1`: the Potency result is “inactive” and the cell number change was 1.07%.
Taken in the same sequence, the figures for `COc1cccc(/C=N/NC(=O)c2nc(-c3ccccc3)cc(-c3ccccc3)n2)c1` were 20.6 µM (active) and -10.5%.
Taken in the same sequence, the figures for `Cc1cccc(OCCOCCN2CCOCC2)c1C` were “inactive” and 8.47%.
The like results for `Oc1ccc(Br)cc1C=Nc1ccc(Cl)cc1` were, in that order, “inactive” and -3.17%.
As for `CCOC(=O)C1CCN(C(=O)CSc2c3c(nc4ccccc24)CCC3)CC1`, the Potency entry was “inactive” and the cell number change is 8.19%.
The like results for `CCOc1ccccc1C(=O)NN1C(=O)C2CCCCC2C1=O` (stereo unspecified) were, in that order, “inactive” and 2.53%.
Taken in the same sequence, the figures for `CC(C)(C)NC(=O)COC(=O)c1ccc2c(c1)C(=O)N(Cc1ccco1)C2=O` were “inactive” and -13.3%.
The like results for `O=C(CSc1nc2ccccc2s1)N1c2ccccc2Sc2ccccc21` were, in that order, “inactive” and -7.47%.
`Cc1c(C)n(Cc2ccccc2)c2ncnc(NCCCO)c12`: the Potency entry is “inactive” and the cell number change came out at 13.8%.
Taken in the same sequence, the figures for `O=C(CSc1nc2ccc([N+](=O)[O-])cc2[nH]1)NC1CCCC1` were “inactive” and 16%.
Regarding `CC1CN(C(=O)Cn2c(=O)oc3ccccc32)CC(C)O1` (stereo unspecified), the Potency entry is “inactive” and the cell number change came out at 13.4%.
Taken in the same sequence, the figures for `CCOC(=O)C1=C(C)NC(=O)NC1C` (stereo unspecified) were 5.17 µM (active) and -10.2%.
The like results for `CSc1c(CC(=O)NCCCO)n(Cc2ccccc2)c2ccccc12` were, in that order, “inactive” and -1.72%.
The like results for `CCOc1ccc(CCNC(=O)c2nnn(CC(=O)Nc3c(C)cc(C)cc3C)c2N)cc1OCC` were, in that order, “inactive” and 23.4%.

The values are drawn from PubChem BioAssay AID2685 (National Center for Advancing Translational Sciences (NCATS), 2010).
